# In PubChem BioAssay AID1159580 (chemical genetic matrix, 2015):
# Out of some 5,500 compounds screened, about 2,000 (36%) were called active. About 18% were inconclusive and are not listed. The list shows a part of the results. A number with no mark means an inactive call. No stated cut-off is given here; in the data, active means normalized growth mostly below about 0.91 (no sharp cut-off); inconclusive means no clear call, values can overlap the other calls; inactive means mostly above about 0.92.
# Assay: chemical genetic growth profiling, strain panel (AID 1159580);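 further: tested at 20 µM; growth read once vehicle control cultures reached saturation at 30 °C; 1 = growth at the plate median or of vehicle wells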
# Details: growth OD
# [1] = S. cerevisiae deletion strains, locus YAL013W, strain DEP1, stronger effect = lower value
# [2] = S. cerevisiae deletion strains, locus YBR229C, strain ROT2, stronger effect = lower value
# [3] = S. cerevisiae deletion strains, locus YDL101C, strain DUN1, stronger effect = lower value
# [4] = S. cerevisiae deletion strains, locus YDL134C, strain PPH21, stronger effect = lower value
# [5] = S. cerevisiae deletion strains, locus YEL061C, strain CIN8, stronger effect = lower value
# [6] = S. cerevisiae deletion strains, locus YGR078C, strain PAC10, stronger effect = lower value
# [7] = S. cerevisiae deletion strains, locus YHR030C, strain SLT2, stronger effect = lower value
# [8] = S. cerevisiae deletion strains, locus YJR043C, strain POL32, stronger effect = lower value
# [9] = S. cerevisiae deletion strains, locus YJR075W, strain HOC1, stronger effect = lower value
# [10] = S. cerevisiae deletion strains, locus YLR039C, strain RIC1, stronger effect = lower value
# [11] = S. cerevisiae deletion strains, locus YLR262C, strain YPT6, stronger effect = lower value
# [12] = S. cerevisiae deletion strains, locus YMR307W, strain GAS1, stronger effect = lower value
# [13] = S. cerevisiae deletion strains, locus YNL153C, strain GIM3, stronger effect = lower value
# [14] = S. cerevisiae deletion strains, locus YNL322C, strain KRE1, stronger effect = lower value
# [15] = S. cerevisiae deletion strains, locus YPL055C, strain LGE1, stronger effect = lower value
# [16] = S. cerevisiae deletion strains, locus YPL241C, strain CIN2, stronger effect = lower value
# [17] = S. cerevisiae strains, strain wild type, stronger effect = lower value
# [18] = S. cerevisiae deletion strains, locus YJL095W, strain BCK1, stronger effect = lower value
compound,measurement,setting,value
Cc1onc(-c2c(F)cccc2Cl)c1C(=O)Oc1ccccc1,normalized growth,[1],0.964
same,normalized growth,[2],0.962
same,normalized growth,"S. cerevisiae deletion strains, locus YCL061C, strain MRC1, stronger effect = lower value",0.963
same,normalized growth,[3],0.938
same,normalized growth,[4],0.993
same,normalized growth,"S. cerevisiae deletion strains, locus YDR150W, strain NUM1, stronger effect = lower value",0.943
same,normalized growth,[5],0.908 (active)
same,normalized growth,[6],0.945
same,normalized growth,[7],0.727
same,normalized growth,"S. cerevisiae deletion strains, locus YHR087W, strain rtc3, stronger effect = lower value",0.948
same,normalized growth,[8],0.951
same,normalized growth,[9],0.939
same,normalized growth,[10],0.857
same,normalized growth,"S. cerevisiae deletion strains, locus YLR058C, strain SHM2 (second series), stronger effect = lower value",0.973
same,normalized growth,"S. cerevisiae deletion strains, locus YLR085C, strain ARP6, stronger effect = lower value",0.838
same,normalized growth,[11],0.839
same,normalized growth,"S. cerevisiae deletion strains, locus YML094W, strain GIM5, stronger effect = lower value",0.978
same,normalized growth,"S. cerevisiae deletion strains, locus YMR219W, strain ESC1, stronger effect = lower value",0.966
same,normalized growth,"S. cerevisiae deletion strains, locus YMR263W, strain SAP30, stronger effect = lower value",0.979
same,normalized growth,[12],0.705
same,normalized growth,[13],0.984
same,normalized growth,"S. cerevisiae deletion strains, locus YNL298W, strain CLA4 (second series), stronger effect = lower value",0.98
same,normalized growth,[14],0.973
same,normalized growth,"S. cerevisiae deletion strains, locus YNR030W, strain Alg12, stronger effect = lower value",0.989
same,normalized growth,[15],0.97
same,normalized growth,[16],0.994
same,normalized growth,"S. cerevisiae deletion strains, locus YPR135W, strain CTF4, stronger effect = lower value",0.948
same,normalized growth,[17],0.935
NC/C=C\C(=O)O,normalized growth,[1],1
same,normalized growth,"S. cerevisiae deletion strains, locus YAL040C, strain CLN3, stronger effect = lower value",0.994
same,normalized growth,"S. cerevisiae deletion strains, locus YER002W, strain NOP16, stronger effect = lower value",1.01
same,normalized growth,"S. cerevisiae deletion strains, locus YGR229C, strain SMI1, stronger effect = lower value",1.02
same,normalized growth,[12],1
same,normalized growth,"S. cerevisiae deletion strains, locus YNL175C, strain NOP13, stronger effect = lower value",1
same,normalized growth,"S. cerevisiae deletion strains, locus YNL197C, strain WHI3, stronger effect = lower value",0.985
same,normalized growth,"S. cerevisiae deletion strains, locus YNL224C, strain SQS1, stronger effect = lower value",0.993
same,normalized growth,"S. cerevisiae deletion strains, locus YOR083W, strain WHI5 (second series), stronger effect = lower value",1.02
CCC(C)c1cnc(CC(C)C)c(=O)n1O (configuration not stated),normalized growth,"S. cerevisiae deletion strains, locus YBR021W, strain FUR4, stronger effect = lower value",1.01
same,normalized growth,[2],1.01
same,normalized growth,"S. cerevisiae deletion strains, locus YCL029C, strain bik1, stronger effect = lower value",1.02
same,normalized growth,"S. cerevisiae deletion strains, locus YDL035C, strain GPR1, stronger effect = lower value",0.818 (active)
same,normalized growth,"S. cerevisiae deletion strains, locus YDL074C, strain BRE1, stronger effect = lower value",0.876
same,normalized growth,[3],1.02
same,normalized growth,[4],1.04
same,normalized growth,"S. cerevisiae deletion strains, locus YDL185W, strain tfp1, stronger effect = lower value",0.231 (active)
same,normalized growth,"S. cerevisiae deletion strains, locus YDL192W, strain arf1, stronger effect = lower value",0.933
same,normalized growth,"S. cerevisiae deletion strains, locus YDR101C, strain arx1, stronger effect = lower value",0.993
same,normalized growth,"S. cerevisiae deletion strains, locus YDR162C, strain NBP2, stronger effect = lower value",0.545 (active)
same,normalized growth,"S. cerevisiae deletion strains, locus YDR318W, strain mcm21, stronger effect = lower value",1.03
same,normalized growth,"S. cerevisiae deletion strains, locus YDR388W, stronger effect = lower value",1.02
same,normalized growth,"S. cerevisiae deletion strains, locus YDR502C, strain sam2, stronger effect = lower value",0.967
same,normalized growth,[5],0.846 (active)
same,normalized growth,"S. cerevisiae deletion strains, locus YER110C, stronger effect = lower value",1.02
same,normalized growth,"S. cerevisiae deletion strains, locus YER155C, strain BEM2, stronger effect = lower value",1.01
same,normalized growth,"S. cerevisiae deletion strains, locus YER167W, strain BCK2, stronger effect = lower value",0.998
same,normalized growth,"S. cerevisiae deletion strains, locus YGL078C, strain dbp3, stronger effect = lower value",0.87 (active)
same,normalized growth,"S. cerevisiae deletion strains, locus YGL086W, strain mad1, stronger effect = lower value",0.946
same,normalized growth,"S. cerevisiae deletion strains, locus YGL248W, strain PDE1, stronger effect = lower value",1.04
same,normalized growth,[6],0.905
same,normalized growth,"S. cerevisiae deletion strains, locus YGR135W, strain pre9, stronger effect = lower value",0.977
same,normalized growth,"S. cerevisiae deletion strains, locus YGR252W, strain gcn5, stronger effect = lower value",1.1
same,normalized growth,"S. cerevisiae deletion strains, locus YHR079C, strain IRE1 (second series), stronger effect = lower value",1.02
same,normalized growth,"S. cerevisiae deletion strains, locus YHR094C, strain hxt1, stronger effect = lower value",1.01
same,normalized growth,"S. cerevisiae deletion strains, locus YHR129C, strain ARP1, stronger effect = lower value",0.894 (active)
same,normalized growth,"S. cerevisiae deletion strains, locus YHR200W, strain rpn10, stronger effect = lower value",0.961
same,normalized growth,"S. cerevisiae deletion strains, locus YIL066C, strain RNR3, stronger effect = lower value",0.994
same,normalized growth,"S. cerevisiae deletion strains, locus YIL073C, strain SPO22, stronger effect = lower value",1.18
same,normalized growth,"S. cerevisiae deletion strains, locus YIL125W, strain kgd1, stronger effect = lower value",0.815 (active)
same,normalized growth,"S. cerevisiae deletion strains, locus YIR030C, strain dcg1, stronger effect = lower value",1.01
same,normalized growth,[18],0.981
same,normalized growth,"S. cerevisiae deletion strains, locus YJL134W, strain LCB3, stronger effect = lower value",0.993
same,normalized growth,"S. cerevisiae deletion strains, locus YJL168C, strain set2, stronger effect = lower value",1.02
same,normalized growth,"S. cerevisiae deletion strains, locus YJL187C, strain SWE1 (second series), stronger effect = lower value",1.01
same,normalized growth,[8],0.645 (active)
same,normalized growth,[9],0.837 (active)
same,normalized growth,"S. cerevisiae deletion strains, locus YKL009W, strain mrt4, stronger effect = lower value",0.936
same,normalized growth,"S. cerevisiae deletion strains, locus YKL068W, stronger effect = lower value",0.864 (active)
same,normalized growth,"S. cerevisiae deletion strains, locus YKL085W, strain MDH1 (second series), stronger effect = lower value",0.771 (active)
same,normalized growth,"S. cerevisiae deletion strains, locus YKL085W, strain MDH1, stronger effect = lower value",0.771 (active)
same,normalized growth,"S. cerevisiae deletion strains, locus YKR001C, strain vps1, stronger effect = lower value",0.963
same,normalized growth,[10],0.771
same,normalized growth,"S. cerevisiae deletion strains, locus YLR058C, strain SHM2, stronger effect = lower value",1.02
same,normalized growth,"S. cerevisiae deletion strains, locus YLR102C, strain apc9, stronger effect = lower value",1.02
same,normalized growth,[11],0.806
same,normalized growth,"S. cerevisiae deletion strains, locus YLR268W, strain sec22, stronger effect = lower value",1.01
same,normalized growth,"S. cerevisiae deletion strains, locus YLR371W, strain rom2, stronger effect = lower value",1.04
same,normalized growth,"S. cerevisiae deletion strains, locus YLR418C, strain cdc73, stronger effect = lower value",0.991
same,normalized growth,"S. cerevisiae deletion strains, locus YML016C, strain PPZ1, stronger effect = lower value",1.01
same,normalized growth,"S. cerevisiae deletion strains, locus YML032C, strain rad52, stronger effect = lower value",1.01
same,normalized growth,"S. cerevisiae deletion strains, locus YML124C, strain tub3, stronger effect = lower value",1.02
same,normalized growth,"S. cerevisiae deletion strains, locus YMR078C, strain ctf18, stronger effect = lower value",1.01
same,normalized growth,"S. cerevisiae deletion strains, locus YMR223W, strain ubp8, stronger effect = lower value",1.01
same,normalized growth,[12],0.534 (active)
same,normalized growth,"S. cerevisiae deletion strains, locus YNL067W, strain RPL9B, stronger effect = lower value",0.955
same,normalized growth,[13],0.881
same,normalized growth,"S. cerevisiae deletion strains, locus YNL233W, strain BNI4, stronger effect = lower value",0.969
same,normalized growth,"S. cerevisiae deletion strains, locus YNL250W, strain rad50, stronger effect = lower value",0.906
same,normalized growth,"S. cerevisiae deletion strains, locus YNL271C, strain bni1, stronger effect = lower value",0.78 (active)
same,normalized growth,"S. cerevisiae deletion strains, locus YNL298W, strain CLA4, stronger effect = lower value",0.708 (active)
same,normalized growth,"S. cerevisiae deletion strains, locus YNL307C, strain MCK1, stronger effect = lower value",1.02
same,normalized growth,[14],0.579 (active)
same,normalized growth,"S. cerevisiae deletion strains, locus YNR052C, strain pop2, stronger effect = lower value",1.03
same,normalized growth,"S. cerevisiae deletion strains, locus YOL006C, strain TOP1, stronger effect = lower value",1.21
same,normalized growth,"S. cerevisiae deletion strains, locus YOL012C, strain htz1",0.477
same,normalized growth,"S. cerevisiae deletion strains, locus YOL147C, strain pex11, stronger effect = lower value",1
same,normalized growth,"S. cerevisiae deletion strains, locus YOR061W, strain CKA2, stronger effect = lower value",0.997
same,normalized growth,"S. cerevisiae deletion strains, locus YOR069W, strain VPS5, stronger effect = lower value",0.998
same,normalized growth,"S. cerevisiae deletion strains, locus YOR136W, strain idh2, stronger effect = lower value",1.03
same,normalized growth,"S. cerevisiae deletion strains, locus YOR144C, strain elg1, stronger effect = lower value",1.01
same,normalized growth,"S. cerevisiae deletion strains, locus YOR184W, strain ser1, stronger effect = lower value",0.957
same,normalized growth,"S. cerevisiae deletion strains, locus YOR316C, strain cot1, stronger effect = lower value",1.03
same,normalized growth,[15],0.548 (active)
same,normalized growth,[16],0.717 (active)
same,normalized growth,"S. cerevisiae deletion strains, locus YPR119W, strain clb2, stronger effect = lower value",1.01
same,normalized growth,"S. cerevisiae deletion strains, locus YPR141C, strain kar3, stronger effect = lower value",0.844 (active)
same,normalized growth,"S. cerevisiae deletion strains, locus YPR163C, strain tif3, stronger effect = lower value",1.02
same,normalized growth,"S. cerevisiae deletion strains, locus YPR167C, strain met16, stronger effect = lower value",1.01
same,normalized growth,"S. cerevisiae deletion strains, strain wtn01, stronger effect = lower value",0.902
same,normalized growth,[17],0.275 (active)
CC(C)c1c(CN(C)C(C)Cc2ccccc2)n(C)n(-c2ccccc2)c1=O (configuration not stated),normalized growth,[7],0.997
same,normalized growth,"S. cerevisiae deletion strains, locus YHR079C, strain IRE1, stronger effect = lower value",1.01
same,normalized growth,[18],0.992
same,normalized growth,"S. cerevisiae deletion strains, locus YJR066W, strain TOR1, stronger effect = lower value",0.938
same,normalized growth,"S. cerevisiae deletion strains, locus YLR113W, strain HOG1, stronger effect = lower value",1.01
same,normalized growth,"S. cerevisiae deletion strains, locus YNL183C, strain NPR1, stronger effect = lower value",0.935
same,normalized growth,"S. cerevisiae deletion strains, locus YOR231W, strain MKK1, stronger effect = lower value",1
same,normalized growth,"S. cerevisiae deletion strains, locus YPL256C, strain CLN2, stronger effect = lower value",0.971
